# Assay outcomes: PubChem BioAssay, Sanford-Burnham Center for Chemical Genomics
# CYP2C19 act – activators of human cytochrome P450 2C19. P33261. recombinant CYP2C19, luciferin-H EGE luminescence; active compounds read high; 0 = fully inhibited enzyme, 1 = untreated enzyme. activation factor at 5 µM. 96,000 tested, under 10 active. AID 1025;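 active means activation factor of at least 2 at 5 µM in the primary screen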
# PTK2B oligo ant – Pyk2 (human) oligomerization antagonism; 0.83% of 99,000 active; Q14289; z-score (the deposit names both 25 µM and 10 µM); Q293 cells, Pyk2 FERM NanoBiT luminescence; active compounds read low;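 active means Z-score of -3 or lower, scaled per plate to the spread of control and sample wells; inactive means z-score above -3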;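 further: negative z-score means lost luminescence so less FERM oligomerization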
# CYP2C9 inh – human CYP2C9 inhibition | inhibition, % at 5 µM | P11712 | 20% of 96,000 active | AID 777 | CYP2C9 Supersomes, luciferin-H conversion, luminescence;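 active means blocking of liver enzyme CYP2C9 beyond about 50% at 5 µM, limit read from the data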
# Target sequence (P11712 whole entry, looked up): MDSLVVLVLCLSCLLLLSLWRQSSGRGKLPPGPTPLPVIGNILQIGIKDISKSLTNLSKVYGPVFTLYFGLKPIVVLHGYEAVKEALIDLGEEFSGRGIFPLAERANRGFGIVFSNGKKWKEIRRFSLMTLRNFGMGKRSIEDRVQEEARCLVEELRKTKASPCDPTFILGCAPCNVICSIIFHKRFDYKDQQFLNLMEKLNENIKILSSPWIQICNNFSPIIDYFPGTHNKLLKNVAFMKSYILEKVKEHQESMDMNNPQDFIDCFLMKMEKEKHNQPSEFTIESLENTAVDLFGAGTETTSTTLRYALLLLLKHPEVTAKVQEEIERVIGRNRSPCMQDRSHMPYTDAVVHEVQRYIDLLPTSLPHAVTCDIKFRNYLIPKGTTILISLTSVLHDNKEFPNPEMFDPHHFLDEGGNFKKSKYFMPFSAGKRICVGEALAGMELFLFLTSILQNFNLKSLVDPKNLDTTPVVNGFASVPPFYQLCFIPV
# CYP2C9 act – increases human cytochrome P450 2C9 activity. P11712. recombinant CYP2C9, luciferin-H conversion, luminescence; active compounds read high; factor 1 = untreated enzyme, 0 = blocked. activation factor at 5 µM. 1.4% of 96,000 active. AID 1024;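 active means activation factor of 2 or more for CYP2C9 at a 5 µM dose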
# CYP2C19 inhib – blocks human cytochrome P450 2C19; inhibition, % at 5 µM; CYP2C19 Supersomes, luciferin-H EGE luminescence, 30 min; 21% of 96,000 active; P33261;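 active means CYP2C19 inhibition above a set limit at 5 µM in the primary screen, cut at about 50% in these data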
# A number is an active result; i = inactive; nt = no result given. Hits are enriched below; roughly 28% of the tested compounds scored in any of these assays.
SMILES,CYP2C19 act,PTK2B oligo ant,CYP2C9 inh,CYP2C9 act,CYP2C19 inhib
O=c1c2ccccc2ncn1-c1ccc2c(c1)OCCO2,i,i,i,i,i
CC1(C)CC(=O)C=C(NCCN2CCN(C(=O)Nc3ccccc3)CC2)C1,i,i,i,i,i
CN(CC(=O)NCc1ccccn1)S(=O)(=O)c1ccccc1,i,i,i,i,i
Cc1occc(=O)c1OC(=O)Nc1ccccc1,i,i,i,i,i
CCC1(C)Cc2ccccc2-c2c1c(=O)n(Cc1ccccc1)c1nnnn21 (stereo not drawn),i,i,i,i,i
N#CC1=C(SCc2ccccc2Cl)NC(=O)C(C(N)=O)C1 (stereo not drawn),i,i,i,i,i
C(=N\Nc1ccc(-n2ccnc2)nn1)/c1ccccc1,i,i,93.4,i,98.2
O=C(Cn1ncc2c1-c1ccccc1OC2)Nc1ccc(Cl)cn1,i,nt,i,i,i
Cc1nonc1OCC(C)(COc1nonc1C)NC(=O)c1ccccc1,nt,i,nt,nt,nt
CCc1cc(=O)oc2cc(OC(C)C(=O)O)c(Cl)cc12 (stereo not drawn),i,i,i,i,i
O=C(NCC1CCCO1)c1onc(CSc2ccc(Cl)cc2)c1C(=O)O (stereo not drawn),i,nt,51,i,i
CCOc1ccc(OCC)c(NC(=O)CCn2cccc2)c1,i,i,i,i,i
CCNc1nc(NCC)nc(OCCNS(=O)(=O)c2cc(C)ccc2C)n1,i,i,i,i,89.3
Cc1ccc2nc(/C(C#N)=C\c3cc(C)n(-c4cccc([N+](=O)[O-])c4)c3C)[nH]c2c1,i,i,84,i,i
CCc1nnc(NC(=O)CCC(=O)N2CCN(CCOc3ccc(C)cc3)CC2)s1,i,i,i,i,i
O=C(c1ccco1)N1CCN(CC(=O)N2c3ccccc3CCc3ccccc32)CC1,i,i,61,i,i
CCOC(=O)C(Oc1ccc2c(-c3ccc(OC)cc3)cc(=O)oc2c1C)c1ccccc1 (stereo not drawn),i,i,78.2,i,i
CC(C)NC(=O)C1CCN(C(=O)N(C)C)CC1,i,i,i,i,i
CCC(CC)C(=O)Nc1cc(OC)c(OC)cc1C(=O)O,i,i,i,i,i
CCCCN1c2cc(C)c(O)cc2C(C(=O)OCC)C1C (stereo not drawn),i,nt,i,i,59.3
CCOc1ccc(C2NC(=O)c3n[nH]c(C)c32)cc1 (stereo not drawn),i,nt,i,i,68.6
Cc1cc2nnc(SCC(=O)NCc3cccs3)n2c(N)n1,i,i,i,i,i
Cn1c(N)c(C(=O)c2cc(-c3ccccn3)nc3ccccc23)c(=O)[nH]c1=O,i,i,i,i,i
Cc1ccc2c(CN3CCC(C)CC3)cc(=O)oc2c1,i,i,67.3,i,100.2
CC(=O)Nc1cccc(OCC(=O)Nc2ccccc2)c1,i,i,i,i,i
SMILES,CYP2C19 act,PTK2B oligo ant,CYP2C9 inh,CYP2C9 act,CYP2C19 inhib
CC(=O)c1ccccc1NC(=O)CSc1nnc2ccccn12,i,nt,i,i,i
Cc1cc(C(=O)N2CCN(S(C)(=O)=O)CC2)cs1,i,i,i,i,56
CCOCCCNCc1ccc(OC)cc1,i,i,i,i,i
Cc1csc(SCC(=O)c2cc(C)n(Cc3cccs3)c2C)n1,i,i,50,i,84
O=C(Nc1ccc(Cl)cc1Cl)c1n[nH]c(Cn2cncn2)n1,i,i,51,i,53
Cc1ccc(C(=O)Cn2c(N3CCOCC3)nc3c2c(=O)n(C)c(=O)n3C)cc1,i,i,54.5,i,i
CCn1c(SCC(=O)N2CCCC2)nnc1-c1ccc(N)cc1,nt,i,nt,nt,nt
CCOC(=O)c1sc(NC(=O)CSc2nnc(C)s2)c(C(=O)OCC)c1C,i,i,88.1,i,62.1
CCN(CCCNC(=O)CN(C)S(=O)(=O)c1ccc2c(c1)CCC(=O)N2)c1cccc(C)c1,i,i,64,i,i
O=C(Nc1ccccc1C(=O)O)c1cccc(NC(=O)c2ccc(Br)o2)c1,i,i,91,i,i
Cc1cccc(C2CC(c3ccccc3)Nc3ncnn32)c1 (stereo not drawn),i,nt,61.1,i,98.0
COc1ccc(CNC(=O)C(OC(=O)c2ccco2)c2ccc(OC)cc2)cc1 (stereo not drawn),nt,i,nt,nt,nt
Cc1ccc(S(=O)(=O)Nc2ccc(S(=O)(=O)Nc3ncccn3)cc2)cc1,i,i,i,i,i
CCN(CCCNC(=O)CN(C)S(=O)(=O)c1cccc2nsnc12)c1cccc(C)c1,i,i,74,i,i
CCOC(=O)N1CCC(Nc2c(-c3ccccc3)c(=O)c2=O)CC1,i,i,i,i,i
CN(CCC(=O)Nc1ccc(Br)cc1)Cc1ccccc1,i,i,i,i,i
Cn1c(CN2CCOCC2)c(C#N)c2ccccc21,i,i,i,i,88
CC(O)c1cc2c(cc1NC(=O)c1cnn3c1NC(c1ccco1)CC3C(F)(F)F)OCO2 (stereo not drawn),i,i,i,i,i
Fc1cccc(-n2ncc(-c3nnnn3-c3ccccc3)c2C(F)(F)F)c1,nt,i,nt,nt,nt
COc1cc2[nH]c(=S)n(NC(=O)CC(C)C)c(=O)c2cc1OC,i,i,i,i,i
Cc1ccc(NC(=O)N2CCC(O)(c3ccc(Cl)cc3)CC2)cc1,i,i,70.7,i,95.6
CCC(=O)c1ccc(OCC(O)Cn2c(C)nc3ccccc32)cc1 (stereo not drawn),i,i,50,i,72
COc1cccc(-c2nc(N3CCN(c4ccccc4)CC3)c3ccccc3n2)c1O,i,i,55.1,i,i
NC(=O)c1c(NC(=O)c2cccs2)sc2c1CCCCCC2,i,i,84.7,i,83.5
CC1(C)c2ssc(=S)c2-c2ccccc2N1C(=O)CSC1=NCCS1,i,i,i,i,52
SMILES,CYP2C19 act,PTK2B oligo ant,CYP2C9 inh,CYP2C9 act,CYP2C19 inhib
Cc1ccc(C(=O)OCc2nnc(-c3ccccc3)o2)o1,i,i,i,i,79.9
COC(=O)CCC(=O)N1CCc2cc(S(=O)(=O)N3CCc4ccccc43)ccc21,i,i,i,i,i
Cc1ccc2c(c1)-c1c(ssc1=S)C(C)(C)N2C(=O)CSc1nncn1C,i,i,i,i,76
COCCSc1nc2c(c(=O)[nH]c(=O)n2C)n1CCC(C)C,i,nt,i,i,i
O=C(Nc1c(F)c(F)c(F)c(F)c1F)NC1CCCCC1,i,i,i,i,i
OC1CCN(C(c2ccc3ncccc3c2)c2nnnn2C2CCCCC2)CC1 (stereo not drawn),i,i,i,i,i
COc1ccc(N2CCN(C(=O)CCCOc3cc(=O)n(C)c4ccccc34)CC2)cc1,i,i,88,i,88
CC(=O)OC(C(=O)NCc1ccco1)c1cccnc1 (stereo not drawn),i,i,i,i,i
Cc1cccc(-n2c(CNC(=O)c3ccc(S(=O)(=O)N(C)C)cc3)nnc2SCC(=O)Nc2ccc(F)cc2)c1,nt,i,nt,nt,nt
Cc1cc(C)c(C)c(S(=O)(=O)N2C(=S)NC(=O)C2C(C)C)c1C (stereo not drawn),i,i,i,i,i
O=C(NCc1ccccc1)C(c1ccncc1)N(C(=O)c1csnn1)C1CC1 (stereo not drawn),i,i,i,i,i
CCOC(=O)c1c(C)n(C)c2ccc(OCC(O)Cn3c(C)nc4ccccc43)cc12 (stereo not drawn),i,i,70,i,i
COc1ccc(OC)c(S(=O)(=O)Nc2ccc(O)c3ccccc23)c1,i,i,84,i,76
COc1cc(NC(=O)CSCC(=O)Nc2cccc(C(F)(F)F)c2)c(Cl)cc1Cl,i,i,50,i,i
